The record followed here is publication PMC5540273 (PLoS ONE, 2017).

Test systems include TAOK1; TAOK2; TAOK3; TBK1; TEC; TESK1; TGFBR1; TGFBR2; TIE1; TLK1; TLK2; TNIK; TNK1; TNK2; TNNI3K; TRKB.
Common to all, as to conditions: concentration: 1 μM, replicates: in singlicate; n = 1
For the next assay, the system named is T1, TAK1.
T1 construct: gene MAP3K7

The subject of another assay is T2, TIE2.
T2 construct: gene TEK

A further assay concerns T3, TRKA.
T3 construct: gene NTRK1

The next assay deals with T4, TRKC.
T4 construct: gene NTRK3
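Further: KINOMEscan kinase panel screen.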

Regarding `Nc1nc(-c2ccccc2F)c(-c2ccnc3ccccc23)s1` [GW560459], the “%Inh” value in the assay with TAK1 worked out at 0%; in the assay with TAOK1, 0%; with TAOK2 it was 0%; in the assay with TAOK3, 0%; with TBK1, 20%; with TEC it was 0%. For the same compound, the “%Inh” value in the assay with TESK1 amounted to 12%; in the assay with TGFBR1 it was 16%; in the assay on TGFBR2, 0%; in the assay with TIE1, 0%; with TIE2, 3%; with TLK1, 0%. Moreover, the “%Inh” value is on record as 0% in the assay with TLK2; 65% in the assay on TNIK; 0% in the assay on TNK1; 3% with TNK2; 94.1% with TNNI3K; 0% in the assay on TRKA. The “%Inh” value in the assay on TRKB came to 26%; in the assay with TRKC, 31%.

In the case of `CCc1ccc(-c2ccc3c(c2)-c2nn(C)cc2S(=O)(=O)N3C)cc1`, the “%Inh” value was found to be 0% in the assay on TAK1; 0% in the assay with TAOK1; 37% with TAOK2; 0% with TAOK3; 0% in the assay on TBK1; 0% in the assay on TEC. The “%Inh” value with TESK1 stood at 2%; in the assay with TGFBR1, 1%; with TGFBR2, 0%; with TIE1 it was 0%; in the assay on TIE2, 0%; in the assay with TLK1, 35%. For the same compound, the “%Inh” value stood at 0% in the assay on TLK2; 38% in the assay on TNIK; 14% in the assay with TNK1; 0% with TNK2; 0% in the assay with TNNI3K; 0% in the assay on TRKA. The “%Inh” value in the assay on TRKB and with TRKC was 0% in each case.

On to `CN(C)c1cc(-c2ccc3c(N)n[nH]c3c2)nc(N)n1` [GSK2219329], for which the “%Inh” value is 0% in the assay on TAK1; 0% in the assay on TAOK1; 0% in the assay on TAOK2; 0% in the assay with TAOK3; 9% in the assay with TBK1; 1% in the assay on TEC. In addition, the “%Inh” value with TESK1 turned out to be 76%; in the assay on TGFBR2, 0%; with TIE1 it was 0%; in the assay on TIE2, 0%; in the assay on TLK1, 9%; with TLK2 it was 0%. Further, the “%Inh” value was determined as 0% in the assay with TNIK; 0% in the assay on TNK1; 1% in the assay with TNK2; 0% with TNNI3K; 0% in the assay on TRKA; 0% in the assay on TRKB. Also, the “%Inh” value in the assay with TRKC was 0%.

Consider `Cc1nn2c(=O)cc(N3CCOCC3)nc2n1Cc1cccc(Cl)c1Cl` [GSK2342769], for which the “%Inh” value was determined as 0% with TAK1; 0% in the assay with TAOK1; 0% with TAOK2; 0% in the assay on TAOK3; 11% with TBK1; 0% in the assay with TEC. Besides, the “%Inh” value with TESK1 is 10%; in the assay on TGFBR1, 0%; in the assay on TGFBR2, 44%; in the assay with TIE1, 12%; with TIE2, 0%; in the assay on TLK1, 0%. The “%Inh” value in the assay with TLK2 is on record as 0%; in the assay with TNIK it was 0%; in the assay with TNK1 it was 0%; in the assay on TNK2, 16%; in the assay on TNNI3K, 5%; in the assay on TRKA it was 0%. The “%Inh” value came out at 0% in the assay with TRKB and 4% in the assay with TRKC.

With `COc1cc2nccc(Nc3ccc(OCc4ccc(NC(C)=O)cc4)cc3)c2cc1OC.Cl` [GW440135], the “%Inh” value in the assay with TAK1 turned out to be 0%; in the assay with TAOK1, 0%; in the assay with TAOK2 it was 0%; in the assay with TAOK3 it was 1%; in the assay with TBK1 it was 0%; with TEC it was 0%. Further, the “%Inh” value in the assay on TESK1 is recorded as 13%; in the assay on TGFBR1, 21%; with TGFBR2, 5%; with TIE1, 1%; with TIE2, 1%; with TLK1 it was 0%. Also, the “%Inh” value with TLK2 is reported as 0%; with TNIK, 0%; in the assay on TNK1 it was 0%; in the assay with TNK2, 16%; with TNNI3K, 0%; in the assay on TRKA it was 37%. In addition, the “%Inh” value in the assay on TRKB stood at 0%; in the assay with TRKC, 21%.

For the compound `COC(=O)c1c(-c2ccccc2)c2cc(Br)ccc2c(=O)n1Cc1ccc(NC(=O)CCC(=O)O)cc1`, the “%Inh” value in the assay on TAK1 was found to be 19%; in the assay with TAOK1, 0%; in the assay with TAOK2, 0%; with TAOK3, 0%; in the assay on TBK1, 22%; with TEC, 10%. Moreover, the “%Inh” value with TESK1 came out at 39%; with TGFBR1, 10%; with TGFBR2, 0%; in the assay with TIE1, 0%; in the assay on TIE2 it was 0%; in the assay on TLK1, 19%. Also, the “%Inh” value stood at 0% in the assay with TLK2; 0% in the assay on TNIK; 17% in the assay with TNK1; 0% in the assay on TNK2; 0% in the assay on TNNI3K; 0% with TRKA. Besides, the results for the “%Inh” value in the assay on TRKB and in the assay on TRKC were 0% and 35%, respectively.

As to `CCCC(=O)Nc1n[nH]c2ncc(-c3cccc4ccccc34)cc12` [SB-642057], the “%Inh” value with TAK1 was 0%; in the assay with TAOK1, 0%; in the assay on TAOK2, 1%; in the assay with TAOK3, 1%; with TBK1, 27%; in the assay with TEC, 15%. The “%Inh” value was 40% in the assay on TESK1; 14% in the assay on TGFBR1; 49% with TGFBR2; 0% in the assay with TIE1; 0% in the assay on TIE2; 32% in the assay on TLK1. The “%Inh” value in the assay on TLK2 turned out to be 100%; in the assay with TNIK it was 0%; with TNK1 it was 0%; in the assay on TNK2, 4%; in the assay on TNNI3K it was 5%; in the assay on TRKA it was 0%. In addition, the “%Inh” value with TRKB and in the assay with TRKC was 0% in each case.

For the compound `CCC(=O)c1c(-c2ccccc2)c2cc(Cl)ccc2c(=O)n1Cc1cc(S(C)(=O)=O)n(CCC(C)(C)O)n1`, the “%Inh” value with TAK1 is 31%; in the assay with TAOK1, 9%; with TAOK2, 0%; in the assay with TAOK3 it was 0%; with TBK1, 20%; in the assay with TEC it was 6%. The “%Inh” value was 21% with TESK1; 6% with TGFBR1; 19% in the assay with TGFBR2; 16% with TIE1; 5% in the assay with TIE2; 1% with TLK1. Further, the “%Inh” value turned out to be 0% in the assay with TLK2; 2% in the assay on TNIK; 28% with TNK1; 0% with TNK2; 13% in the assay on TNNI3K; 0% in the assay with TRKA. Moreover, the “%Inh” value worked out at 0% in the assay on TRKB and 31% in the assay on TRKC.
